Source: PubChem BioAssay
Most compounds without a hit are left out; they make up all but 0.28% or so of the library.
hcGAS lum – human cGAS inhibition | recombinant h-cGAS, ATP depletion, Kinase-Glo luminescence | Q8N884 | 290,000 tested, 0.081% active | inhibition, % at 12.5 µM;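 note: 0% = vehicle reaction and 100% = reaction without DNA for no activity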
NPYLR7 agonist – mosquito NPYLR7 agonism | HEK293T NPYLR7/Galpha15, GCaMP6s calcium fluorescence | activation, % at 10 µM | 270,000 tested, 0.15% active | AID 1259423; in the data active = activation above about 40%;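 note: 0% = vehicle and 100% = reference agonist at the receptor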
mcGAS inh – blocks mouse cGAS activity; Q8C6L5; recombinant cGAS, Kinase-Glo ATP depletion luminescence; inhibition, % at 12.5 µM; 160,000 tested, 0.15% active; AID 1259399;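 note: 0% = negative control wells and 100% = reference inhibitor with no enzyme activity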
Target sequence (Q8C6L5 whole entry, looked up): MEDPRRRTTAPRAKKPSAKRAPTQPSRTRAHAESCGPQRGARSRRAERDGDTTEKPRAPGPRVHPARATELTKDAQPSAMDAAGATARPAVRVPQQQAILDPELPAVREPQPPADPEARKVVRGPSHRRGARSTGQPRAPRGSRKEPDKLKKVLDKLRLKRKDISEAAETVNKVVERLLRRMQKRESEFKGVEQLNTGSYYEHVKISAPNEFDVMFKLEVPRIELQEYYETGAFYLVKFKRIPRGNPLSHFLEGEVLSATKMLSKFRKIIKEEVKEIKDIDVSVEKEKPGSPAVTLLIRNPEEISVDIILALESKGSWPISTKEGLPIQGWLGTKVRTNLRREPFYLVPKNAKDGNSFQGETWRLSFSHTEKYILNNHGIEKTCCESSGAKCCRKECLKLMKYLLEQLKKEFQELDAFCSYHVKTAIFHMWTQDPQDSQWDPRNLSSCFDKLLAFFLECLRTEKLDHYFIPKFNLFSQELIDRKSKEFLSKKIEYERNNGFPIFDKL
* = called active by the depositor; nt = no result given. Cut-off read from the data, not from the text of the source, unless noted: active = inhibition above about 40%; inactive = the rest.

SMILES | hcGAS lum | NPYLR7 agonist | mcGAS inh
CCN1CCc2c(sc3nc(CC(C)C)nc(N4CCN(C(=O)Nc5ccc(OC)cc5)CC4)c23)C1 | 1 | -7 | -2
N#Cc1cccc(C(=O)N2CCN(C(c3ccccc3)c3ccccc3)CC2)c1 | -10 | 18 | -6
Cc1cc(S(=O)(=O)Nc2c(C)nn(C(C)C)c2C)ccc1F | -5 | 9 | nt
CSc1ccc(NC(=O)N(CC(=O)Nc2cc(C(C)(C)C)nn2-c2cccc(C)c2)CC(C)C)cc1 | 0 | 16 | -4
CCOc1ccccc1C(=O)N1CC(=O)N(Cc2ccco2)CC(O)C1 (centres undefined) | 7 | 1 | -1
Cc1ccc(N2CCN(C(=O)c3snc4c(=O)n(CC(C)C)c(=O)[nH]c34)CC2)c(C)c1 | -5 | -9 | nt
CCOc1cc(Br)cc(/C=C2/NC(=S)NC2=O)c1O | 2 | -5 | 4
c1ccc2c(CSCCNC3=NCCN3)cccc2c1 | -8 | 1 | -13
CCOc1cc(C=C(C#N)S(C)(=O)=O)ccc1OC | -5 | 6 | -5
O=C(NCCCN1CCOCC1)C(C1CCCC1)N1CCN(C(=O)C2CC2)CC1 (centres undefined) | -6 | -2 | -4
COCCCN(Cc1ccc(C(C)(C)C)cc1)Cc1cccn1Cc1cccc(C)c1 | -10 | 41* | -5
NC(=O)c1c(SCC(=O)c2ccc(F)cc2)sc2c(O)cc(=O)[nH]c12 | 0 | 1 | -1
COc1cc(CSc2nnc(NC(=O)C3CCC3)s2)cc(OC)c1 | -6 | 35 | 83*
CCOC(=O)C(C#N)=CNc1nc(C(C)=O)cs1 | 53* | 4 | 64*
CCN1/C(=C\C=C2/SC(=NCc3ccccc3)N(C)C2=O)Sc2ccccc21 | 0 | -5 | 1
CSc1ccc(C2CC(c3ccc(Cl)cc3)=Nc3ncnn32)cc1 (centres undefined) | -11 | 92* | nt
N#CC(=Cc1ccc(C#N)cc1)c1nnc2n1CCCCC2 | -4 | -6 | 44*
COc1ccc2c(C)nc(N=C(N)N)nc2c1 | 5 | 59* | nt
CCn1c(O)c(C=Nc2c(C#N)c(C)c(C)n2C2CCCCC2)c(=O)n(CC)c1=S | -24 | 69* | -9
CN(C)CCCN1c2ccccc2Sc2ccc(C(F)(F)F)cc21 | -3 | 9 | -6
O=C1/C(=C/c2cc3ccccc3o2)Oc2cc(O)ccc21 | -11 | 49* | nt
Cc1ccccc1OCC(=O)N1CCC2(CN(C)C(=O)O2)C1 (centres undefined) | 3 | 9 | -9
Clc1cc2c(c(CSc3nnc(-c4ccccc4)o3)c1)OCOC2 | -4 | 0 | -4
CC(C)Oc1ccc(C(=O)Nc2ccc3c(c2)oc(=O)n3C)cn1 | 2 | -22 | nt
CN(C)CCNC(=O)c1csc(COc2ccc(F)cc2F)n1 | -4 | 17 | -4
SMILES | hcGAS lum | NPYLR7 agonist | mcGAS inh
Oc1cccc2ccc(Nc3ccccn3)nc12 | 57* | -14 | 6
CCCOc1ccc(C(=O)NCc2ccc(NC(=O)NC(C)C)cc2)cc1 | -5 | -6 | -2
Clc1c(-c2nnco2)sc2ccccc12 | 1 | -2 | nt
Cc1nn(C)c(Cl)c1/C=C1/CCCc2c1nc1ccccc1c2C(=O)O | 2 | 57* | -8
CCOc1cc(C=C(C#N)C(=O)OC(C)C)cc(Cl)c1O | -7 | 14 | nt
CC(C)NC(=O)C(C#N)=Cc1ccc(O)cc1 | 7 | 4 | 2
Cc1ccc(C2=NC(=Cc3ccc(N4CCOCC4)s3)C(=O)O2)cc1[N+](=O)[O-] | -36 | 14 | nt
CCCN(Cc1ccsc1)CC(O)COc1ccccc1 (centres undefined) | -4 | 27 | 41*
CN(C)C(N)=NCCC[C@H](N)C(=O)O | -2 | -2 | -3
CCCCN(CC(=O)N(Cc1ccccc1)Cc1ccc(C)s1)S(=O)(=O)c1ccc([N+](=O)[O-])cc1 | -9 | 10 | -6
COc1ccc2c(c1)CCC(=Cc1cc(Br)ccc1OC)C2=O | -2 | -1 | -5
O=c1cc(-c2ccccc2)oc2cc(O)cc(O)c12 | 8 | -2 | -1
CCCn1c2c(c(=O)n(C)c1=O)C(=O)C(=Cc1ccc(N(C)C)cc1)N2 | -2 | 259* | -5
O=C(NCc1cccc(C(F)(F)F)c1)c1csc(CSc2nnc(-c3ccncc3)n2-c2cccc(C(F)(F)F)c2)n1 | -1 | -8 | 1
COc1ccccc1-c1cc(C(=O)NCCCN2CCOCC2)n2nc(-c3ccc(Cl)cc3)cc2n1 | -2 | 17 | 42*
Cc1ccc2nc(C)cc(C(=O)N(C)CCO)c2c1 | -3 | -1 | nt
O=c1oc(/C=C/c2ccco2)nc2ccc(Br)cc12 | 20 | -12 | 45*
COc1ccc2nc3cc(Cl)ccc3c(Nc3cc(CN4CCCC4)c(O)c(CN4CCCC4)c3)c2n1 | 45* | 3 | nt
CC(C)(Oc1cccc2ccccc12)C(=O)N1CCOC(C(F)(F)F)C1 (centres undefined) | 1 | 4 | nt
Cc1ccc(-c2n[nH]c(=S)n2CC(=O)N2CCOCC2)cc1 | -3 | -1 | nt
COc1ccc(CCN2COc3ccc4c(c3C2)O/C(=C\c2ccncc2)C4=O)cc1OC | -2 | 55* | 11
CN(Cc1cnc2ccccc2n1)C(=O)C1CC2(CCNCC2)CN1 (centres undefined) | -6 | 58* | -9
C#CCOCC(O)CN(CCOC)Cc1ccsc1 (centres undefined) | -9 | 17 | -8
O=C(CCl)Nc1nc(-c2ccccc2Cl)cs1 | -3 | 3 | 60*
CCOc1cc(/C=C2\SC(=S)N(NC(=O)c3ccccc3O)C2=O)ccc1O | -8 | 59* | 8
SMILES | hcGAS lum | NPYLR7 agonist | mcGAS inh
C=CCCC(O)CN(CCN1CCOCC1)Cc1ccc(OC)cc1 (centres undefined) | -5 | -4 | -6
Nc1c(C=C2C=CC(=O)C=C2)c(=O)nc2sc(-c3ccccc3)nn12 | 11 | 0 | nt
O=C(c1ccc2nc(C3CCCCC3)oc2c1)N1CCN(c2ccccn2)CC1 | -6 | 16 | nt
COc1ccc(-c2n[nH]c(=S)n2N=Cc2ccc(OC)c(Br)c2)cc1 | -5 | 5 | -5
CN1CCN(N=CC2C(=O)Nc3ccccc32)CC1 (centres undefined) | 4 | -12 | nt
COc1ccc(-n2c(-c3ccccc3)cc(C(=O)N3CCN(C(=O)c4ccccc4OC)CC3)c2C)cc1OC | -16 | -10 | -5
CCOC(=O)N1CCN(c2ccc(/C=C(\C#N)c3nc4ccccc4s3)o2)CC1 | -7 | 5 | nt
COCCN(Cc1c(-c2ccccc2)noc1N1CCSCC1)C(=O)c1ccc2c(c1)OCO2 | -8 | nt | -5
O=C(Cn1c(CO)c[nH]c1=S)NCc1ccc(Cl)cc1 | -6 | 1 | nt
